Outcome and AC50 data for six molecules are collected here from PubChem BioAssay (EPA / NIEHS).

Common to all, as to details: mRNA level, 48 h; actives raise or lower the signal
Read-out in assay [1]: Apoptosis regulator Bcl-2 (Homo sapiens) (UniProt P10415)
Nature of the assay: LTEA_HepaRG_BCL2: Life Technologies and Expression Analysis (LTEA) Assay for Bcl-2 gene using HepaRG (AID 2283475). In a few lines: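 Each chemical was tested in duplicate on HepaRG cultures held in serum-free induction medium for 48 h, highest concentration 100 uM with half-log dilutions. Transcript levels came from multiplexed qRT-PCR, normalised to housekeeping genes; activity was scored in either direction relative to DMSO.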

Read-out in assay [2]: Caspase-3 (Homo sapiens) (UniProt P42574)
Nature of the assay: LTEA_HepaRG_CASP3: Life Technologies and Expression Analysis (LTEA) Assay for cysteine-aspartic acid protease (CASP3) using HepaRG (AID 2283477). Summed up:
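Differentiated human HepaRG cells in serum-free induction medium were exposed 48 h to 8-point half-log concentrations from 100 uM (0.5% DMSO vehicle). CASP3 mRNA was measured by qRT-PCR, normalised to ACTB, GAPDH and POLR2A, with bidirectional fitting against DMSO.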

Read-out in assay [3]: Cytochrome P450 (CYP24A1), CYP24A1 (gene 1591)
Nature of the assay: LTEA_HepaRG_CYP24A1: Life Technologies and Expression Analysis (LTEA) Assay for Cytochrome P450 (CYP24A1) using HepaRG (AID 2283478). In a few lines:
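Differentiated HepaRG cells, pre-cultured 48 h, were exposed in duplicate for 48 h in serum-free induction medium to 8 half-log concentrations (top 100 uM, 0.5% DMSO). CYP24A1 mRNA was quantified by TaqMan qRT-PCR, normalized to ACTB/GAPDH/POLR2A, fitted bidirectionally versus DMSO.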

Read-out in assay [4]: Cytochrome P450 (CYP1A2), CYP1A2 (gene 1544)
Nature of the assay: LTEA_HepaRG_CYP1A2: Life Technologies and Expression Analysis (LTEA) Assay for Cytochrome P450 (CYP1A2) using HepaRG (AID 2283479). In a few lines: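 Differentiated human HepaRG cells in serum-free induction medium were exposed in duplicate for 48 h to 8-point half-log concentrations up to 100 uM in 0.5% DMSO. CYP1A2 mRNA measured by qRT-PCR, normalized to ACTB, GAPDH, POLR2A; bidirectional fit vs DMSO.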

Read-out in assay [5]: cysteine-aspartic acid protease (CASP8), CASP8 (gene 841)
Kind of assay: LTEA_HepaRG_CASP8: Life Technologies and Expression Analysis (LTEA) Assay for cysteine-aspartic acid protease (CASP8) using HepaRG (AID 2283480). Summed up: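 qRT-PCR readout of CASP8 mRNA, normalized to three housekeeping genes, after 48 h chemical exposure of HepaRG cells; 8-point half-log series, top 100 uM, 0.5% DMSO vehicle. Bidirectional curve fitting against DMSO baseline.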

Read-out in assay [6]: Cytochrome P450 (CYP2B6), CYP2B6 (gene 1555)
Nature of the assay: LTEA_HepaRG_CYP2B6: Life Technologies and Expression Analysis (LTEA) Assay for Cytochrome P450 (CYP2B6) using HepaRG (AID 2283481). Summed up: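 Differentiated HepaRG cells, serum-free induction medium, exposed 48 h in duplicate to 8-point half-log concentrations from 100 uM in 0.5% DMSO. CYP2B6 mRNA by qRT-PCR, normalized to ACTB, GAPDH, POLR2A; bidirectional fit versus DMSO.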

Read-out in assay [7]: Cytochrome P450 2C19 (Homo sapiens) (UniProt P33261)
Kind of assay: LTEA_HepaRG_CYP2C19: Life Technologies and Expression Analysis (LTEA) Assay for CYP2C19 using HepaRG (AID 2283482). In a few lines: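 Differentiated human HepaRG cells were exposed for 48 h in serum-free induction medium to 8 concentrations (top 100 uM, half-log steps, 0.5% DMSO). CYP2C19 mRNA was measured by qRT-PCR, normalized to ACTB/GAPDH/POLR2A, and fitted bidirectionally against DMSO.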

Read-out in assay [8]: CYP2C8 (gene 1558)
Kind of assay: LTEA_HepaRG_CYP2C8: Life Technologies and Expression Analysis (LTEA) Assay for CYP2C8 using HepaRG (AID 2283483). Summed up:
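HepaRG (human liver line), 48 h chemical exposure, 8-pt half-log series from 100 uM, 0.5% DMSO vehicle. Readout: CYP2C8 transcript by qRT-PCR, housekeeping-normalized. Bidirectional fit vs DMSO baseline.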

Read-out in assay [9]: CYP2C9 (gene 1559)
Nature of the assay: LTEA_HepaRG_CYP2C9: Life Technologies and Expression Analysis (LTEA) Assay for CYP2C9 using HepaRG (AID 2283484). In a few lines: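 HepaRG, 48 h dosing, 8-pt half-log series, top 100 uM, 0.5% DMSO vehicle. Read-out: CYP2C9 transcript by TaqMan qRT-PCR, housekeeping-normalized (ACTB/GAPDH/POLR2A). Gain or loss fitted vs DMSO baseline.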

Read-out in assay [10]: CYP2E1 (gene 1571)
Kind of assay: LTEA_HepaRG_CYP2E1: Life Technologies and Expression Analysis (LTEA) Assay for CYP2E1 using HepaRG (AID 2283485). In a few lines:
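Assay uses 48 h exposure of HepaRG hepatic cells, eight concentrations to 100 uM. Expression of CYP2E1 is quantified by TaqMan qRT-PCR with ACTB, GAPDH and POLR2A normalization; curves fitted in both directions relative to vehicle.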

Read-out in assay [11]: CYP4A11 (gene 1579)
Kind of assay: LTEA_HepaRG_CYP4A11: Life Technologies and Expression Analysis (LTEA) Assay for CYP4A11 using HepaRG (AID 2283486). Summed up:
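Differentiated HepaRG cells, serum-free induction medium, exposed 48 h in duplicate to 8-point half-log series from 100 uM in 0.5% DMSO. CYP4A11 mRNA measured by qRT-PCR, normalized to ACTB, GAPDH, POLR2A; bidirectional fit versus DMSO.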

Read-out in assay [12]: Cytochrome P450 3A4 (Homo sapiens) (UniProt P08684)
Kind of assay: LTEA_HepaRG_CYP3A4: Life Technologies and Expression Analysis (LTEA) Assay for CYP3A4 using HepaRG (AID 2283487). Summed up:
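HepaRG, 48 h exposure, 8-pt CRC from 100 uM (half-log), 0.5% DMSO, duplicates; serum-free induction medium. Readout: CYP3A4 mRNA, qRT-PCR, ACTB/GAPDH/POLR2A normalization. Bidirectional fit vs DMSO.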

Read-out in assay [13]: DNA damage-inducible transcript 3 (DDIT3), DDIT3 (gene 1649)
Kind of assay: LTEA_HepaRG_DDIT3: Life Technologies and Expression Analysis (LTEA) Assay for DNA damage-inducible transcript 3 (DDIT3) using HepaRG (AID 2283488). Summed up:
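Eight-point concentration-response (100 uM highest, half-log dilutions) in HepaRG, 48 h, duplicate wells. Endpoint: qRT-PCR mRNA, normalized (ACTB, GAPDH, POLR2A), bidirectional fitting with DMSO as baseline.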

Read-out in assay [14]: Pro-epidermal growth factor (Homo sapiens) (UniProt P01133)
Kind of assay: LTEA_HepaRG_EGF: Life Technologies and Expression Analysis (LTEA) Assay for Epidermal growth factor (EGF) using HepaRG (AID 2283489). In a few lines: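 Differentiated human HepaRG cells, plated 48 h then switched to serum-free induction medium, were exposed for 48 h to test chemicals (8-point half-log series, top 100 uM, 0.5% DMSO). EGF mRNA was quantified by qRT-PCR, normalized to ACTB, GAPDH, POLR2A.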

Read-out in assay [15]: Early growth response protein 1 (EGR1) transcription factor, EGR1 (gene 1958)
Nature of the assay: LTEA_HepaRG_EGR1: Life Technologies and Expression Analysis (LTEA) Assay for Early growth response protein 1 (EGR1) transcription factor using HepaRG (AID 2283490). In a few lines: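 HepaRG, 48 h exposure, 8-pt half-log series from 100 uM, 0.5% DMSO vehicle; EGR1 transcript by TaqMan qRT-PCR (Fluidigm array), housekeeping-normalized; bidirectional fit relative to DMSO baseline.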

Read-out in assay [16]: Ezrin (EZR), EZR (gene 7430)
Nature of the assay: LTEA_HepaRG_EZR: Life Technologies and Expression Analysis (LTEA) Assay for Ezrin (EZR) using HepaRG (AID 2283491). Summed up: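 Read-out is EZR transcript level by qRT-PCR, normalized to three housekeeping genes and fitted bidirectionally against the DMSO control. Human HepaRG cells received test chemicals for 48 h at eight half-log concentrations up to 100 uM in 0.5% DMSO.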

Read-out in assay [17]: Cytochrome P450 3A7 (Homo sapiens) (UniProt P24462)
Kind of assay: LTEA_HepaRG_CYP3A7: Life Technologies and Expression Analysis (LTEA) Assay for CYP3A7 using HepaRG (AID 2283492). Summed up:
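HepaRG cells plated 48 h, then dosed in serum-free induction medium for 48 h at 8 concentrations (top 100 uM, half-log steps, 0.5% DMSO). CYP3A7 mRNA by qRT-PCR, normalised to ACTB/GAPDH/POLR2A; bidirectional fit versus DMSO.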

Read-out in assay [18]: CYP3A5 (gene 1577)
Nature of the assay: LTEA_HepaRG_CYP3A5: Life Technologies and Expression Analysis (LTEA) Assay for CYP3A5 using HepaRG (AID 2283493). Summed up: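 Readout was CYP3A5 mRNA by qRT-PCR. HepaRG cultures were exposed for 48 h in serum-free induction medium to chemicals at up to 100 uM, and responses were fitted in both directions relative to DMSO vehicle.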

Read-out in assay [19]: Fatty Acid-Binding Protein 1 (FABP1), FABP1 (gene 2168)
Nature of the assay: LTEA_HepaRG_FABP1: Life Technologies and Expression Analysis (LTEA) Assay for Fatty Acid-Binding Protein 1 (FABP1) using HepaRG (AID 2283494). In a few lines: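 qRT-PCR readout of FABP1 transcript (normalized to three housekeeping genes) after 48 h chemical exposure of HepaRG cells; eight concentrations, half-log steps, max 100 uM, 0.5% DMSO vehicle; gain or loss fitted relative to DMSO baseline.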

Read-out in assay [20]: Bcl-2 (BID) gene, BID (gene 637)
Kind of assay: LTEA_HepaRG_BID: Life Technologies and Expression Analysis (LTEA) Assay for Bcl-2 (BID) gene using HepaRG (AID 2283476). In a few lines: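 Assay used HepaRG hepatic cells treated 48 h in serum-free medium with half-log dilutions from 100 uM. Endpoint: BID mRNA, qRT-PCR, normalized to ACTB/GAPDH/POLR2A.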

A structure can be active in one record and inactive in another. Activity calls are given as the source filed them. Rule for the calls: active = hit-call score of the fitted dose curve at least 0.9, where 1 is the maximum; inactive = score below 0.9.

What is called AC50 is the concentration at which the activity in the assay is half-maximal.

Chain of Caspase-3 (Homo sapiens) (P42574 whole entry, looked up): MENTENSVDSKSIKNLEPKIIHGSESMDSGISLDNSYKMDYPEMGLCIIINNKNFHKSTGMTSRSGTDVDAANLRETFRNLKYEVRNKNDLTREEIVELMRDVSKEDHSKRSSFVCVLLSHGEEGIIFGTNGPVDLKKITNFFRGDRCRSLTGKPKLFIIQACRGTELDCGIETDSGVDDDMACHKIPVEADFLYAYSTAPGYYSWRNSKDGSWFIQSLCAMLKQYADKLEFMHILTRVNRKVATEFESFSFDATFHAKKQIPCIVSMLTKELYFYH
Chain of Cytochrome P450 3A7 (Homo sapiens) (P24462 whole entry, looked up): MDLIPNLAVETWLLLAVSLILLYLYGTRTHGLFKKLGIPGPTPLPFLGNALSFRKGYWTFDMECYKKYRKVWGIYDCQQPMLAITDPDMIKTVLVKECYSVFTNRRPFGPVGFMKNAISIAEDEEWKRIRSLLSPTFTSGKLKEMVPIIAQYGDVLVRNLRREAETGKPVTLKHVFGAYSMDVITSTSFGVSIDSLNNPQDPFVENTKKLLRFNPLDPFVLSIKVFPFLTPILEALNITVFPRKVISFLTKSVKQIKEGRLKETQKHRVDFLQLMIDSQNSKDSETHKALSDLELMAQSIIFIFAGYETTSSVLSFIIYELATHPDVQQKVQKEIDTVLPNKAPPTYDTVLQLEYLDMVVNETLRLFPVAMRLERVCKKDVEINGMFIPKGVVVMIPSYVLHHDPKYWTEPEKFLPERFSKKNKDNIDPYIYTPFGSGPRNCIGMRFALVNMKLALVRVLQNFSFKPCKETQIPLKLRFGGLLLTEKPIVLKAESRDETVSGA
Chain of Cytochrome P450 2C19 (Homo sapiens) (P33261 whole entry, looked up): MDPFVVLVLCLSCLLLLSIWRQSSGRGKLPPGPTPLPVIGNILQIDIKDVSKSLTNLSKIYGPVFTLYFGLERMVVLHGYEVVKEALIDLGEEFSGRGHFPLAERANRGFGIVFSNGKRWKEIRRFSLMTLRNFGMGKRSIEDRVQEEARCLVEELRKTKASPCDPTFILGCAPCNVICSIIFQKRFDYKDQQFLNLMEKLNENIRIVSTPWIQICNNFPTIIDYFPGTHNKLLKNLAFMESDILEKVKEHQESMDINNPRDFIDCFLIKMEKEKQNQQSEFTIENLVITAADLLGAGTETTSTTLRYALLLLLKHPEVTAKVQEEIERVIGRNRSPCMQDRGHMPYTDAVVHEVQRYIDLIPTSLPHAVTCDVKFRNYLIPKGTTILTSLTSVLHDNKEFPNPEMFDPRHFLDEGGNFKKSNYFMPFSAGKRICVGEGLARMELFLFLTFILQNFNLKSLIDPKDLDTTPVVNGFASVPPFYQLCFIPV
Chain of Apoptosis regulator Bcl-2 (Homo sapiens) (P10415 whole entry, looked up): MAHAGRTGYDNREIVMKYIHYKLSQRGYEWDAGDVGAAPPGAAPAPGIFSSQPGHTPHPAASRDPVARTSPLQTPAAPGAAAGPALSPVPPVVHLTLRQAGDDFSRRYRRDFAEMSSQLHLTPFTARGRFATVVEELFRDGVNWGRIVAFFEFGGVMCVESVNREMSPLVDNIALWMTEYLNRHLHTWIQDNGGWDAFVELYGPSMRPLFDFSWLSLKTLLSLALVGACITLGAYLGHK
Chain of Cytochrome P450 3A4 (Homo sapiens) (P08684 whole entry, looked up): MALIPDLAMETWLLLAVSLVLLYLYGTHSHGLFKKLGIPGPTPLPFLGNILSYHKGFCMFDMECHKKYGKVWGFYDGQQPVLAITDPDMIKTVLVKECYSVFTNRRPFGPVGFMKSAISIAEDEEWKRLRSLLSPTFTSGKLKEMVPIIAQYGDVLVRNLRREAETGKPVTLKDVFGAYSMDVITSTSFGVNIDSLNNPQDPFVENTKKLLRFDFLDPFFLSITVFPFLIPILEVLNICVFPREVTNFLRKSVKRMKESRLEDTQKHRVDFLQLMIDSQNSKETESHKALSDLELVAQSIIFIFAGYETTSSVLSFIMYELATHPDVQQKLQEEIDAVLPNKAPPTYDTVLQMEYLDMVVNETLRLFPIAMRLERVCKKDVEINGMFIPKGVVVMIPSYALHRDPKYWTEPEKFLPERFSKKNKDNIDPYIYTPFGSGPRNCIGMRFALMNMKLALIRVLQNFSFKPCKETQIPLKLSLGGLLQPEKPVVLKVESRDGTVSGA

`O=[N+]([O-])c1ccc(O)cc1`: the molecule was called inactive in [1], in assay [2], in assay [3], in assay [4], in assay [5] and in [6]. Besides, the result in [7], in assay [8], in assay [9], in assay [10], in assay [11] and in [12] was inactive. Further, the molecule was classed as inactive in [13], in assay [14], in [15], in [16], in assay [17] and in assay [18]. Besides, the result in assay [19] was inactive. Besides, the AC50 in assay [6] is 19.9 µM (active).
On to `CCCCCCCCCCCCN1CCCC1=O`, for which the molecule was classed as inactive in assay [1], in assay [20], in assay [2], in [3], in assay [4] and in assay [5]. In addition, the molecule was classed as inactive in assay [6], in [7], in [8], in assay [9], in assay [10] and in [11]. The result in assay [12], in [13], in assay [14], in assay [15], in assay [16] and in assay [18] was inactive. For the same molecule, the call in assay [19] was inactive.
Turning to `OCCC(F)(F)C(F)(F)C(F)(F)C(F)(F)C(F)(F)C(F)(F)F`, the outcome in assay [1], in assay [20], in assay [2], in assay [3], in assay [4] and in [5] was inactive. Moreover, the outcome in assay [6], in [7], in assay [8], in assay [9], in assay [10] and in assay [11] was inactive. For the same molecule, the molecule was classed as inactive in assay [12], in assay [13], in [14], in assay [15], in assay [16] and in assay [18]. The outcome in assay [19] was inactive.
As to `c1ccc2c(c1)Cc1ccccc1-2`, the molecule was classed as inactive in [1], in [2], in assay [3], in [4], in [5] and in [7]. The result in [8], in [9], in [10], in [11], in [12] and in [13] was inactive. In addition, the result in assay [14], in assay [15], in [16], in assay [17], in assay [18] and in [19] was inactive. For the same molecule, the AC50 in [6] was 31.9 µM (active).
Take `N#C[C@@H]1CC(F)(F)CN1C(=O)CNC1CC2CCC(C1)N2c1ncccn1` (stereo not given in full): the outcome in assay [1], in [2], in [3], in assay [5], in [8] and in assay [9] was inactive. Moreover, the outcome in [10], in assay [11], in [13], in [14], in [15] and in assay [16] was inactive. Besides, the result in [17], in assay [18] and in assay [19] was inactive. The AC50 in [4] is 64.4 µM (active); in assay [6], 27.8 µM (active); in [7], 69 µM (active); in assay [12], 50 µM (active).
In the case of `CC(O)CO` (stereo not given), the outcome in assay [1], in assay [20], in [2], in assay [3], in assay [4] and in assay [5] was inactive. Also, the molecule was classed as inactive in assay [6], in assay [7], in [8], in [9], in assay [10] and in [11]. For the same molecule, the molecule was called inactive in assay [12], in assay [13], in assay [14], in [15], in assay [16] and in assay [18]. Further, the call in assay [19] was inactive.
